# High-throughput results deposited in PubChem by National Center for Advancing Translational Sciences (NCATS).
# Giardia FBPA inh: Giardia lamblia aldolase inhibition | 290,000 compounds, 0.71% hits | purified Giardia FBPA | A8B2U2 | Potency, µM (top dose mostly 59.6 µM), for the others: at the top dose activity, negative = inhibition, usual class: inhibitors | AID 2451; also: potency is read from the fitted curve at half-maximal effect; % is scaled to controls: 0 for no effect and ±100 for the full control effect; nearly all actives have a fitted effect of over 55% in size
# Target sequence (A8B2U2 whole entry, looked up): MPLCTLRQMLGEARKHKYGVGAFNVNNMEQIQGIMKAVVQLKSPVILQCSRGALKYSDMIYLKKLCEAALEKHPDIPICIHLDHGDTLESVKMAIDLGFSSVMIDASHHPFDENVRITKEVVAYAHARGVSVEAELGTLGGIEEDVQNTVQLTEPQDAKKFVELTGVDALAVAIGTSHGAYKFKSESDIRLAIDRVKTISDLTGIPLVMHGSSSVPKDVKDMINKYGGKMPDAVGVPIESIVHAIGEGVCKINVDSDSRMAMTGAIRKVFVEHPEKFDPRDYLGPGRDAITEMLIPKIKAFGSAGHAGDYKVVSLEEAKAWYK
#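 Giardia FBPA (40 nM reagent) was preincubated 10 min at RT with compound (up to 57.5 uM final), then substrate plus GAPDH/TPI/NAD/arsenate coupling system with diaphorase/resazurin was added; resorufin fluorescence (525/598 nm) was read after 20 min.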
# Tb PYK inh: blocks Trypanosoma brucei pyruvate kinase; AID 624173; Q57TT1; 410,000 compounds, 0.12% hits; Potency, µM (doses to about 76.8 µM), inactives show at the top dose activity, negative = inhibition, hits mostly inhibitors; TbPYK enzyme, Kinase-Glo Plus ATP luminescence, 45 min; also: potency is read from the fitted curve at half-maximal effect; % is scaled to controls: 0 for no effect and ±100 for the full control effect; nearly all actives have a fitted effect of over 50% in size
#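 TbPYK + substrate in 50 mM TEA pH 7.2, 100 mM KCl, 10 mM MgCl2, 0.05% BSA, 0.01% Tween-20; cpd pinned; ADP 130 uM final; 45 min RT; Kinase-Glo Plus 10 min; luminescence endpoint.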
# LmPK inh: LmPK (Leishmania mexicana) enzyme inhibition. Q27686. purified LmPK, Kinase-Glo ATP luminescence, 1 h. 290,000 compounds, 0.37% hits. Potency, µM (highest dose often 57.5 µM), for inactives: top-dose activity change, negative = inhibition, hits mostly inhibitors; also: potency is read from the fitted curve at half-maximal effect; % is scaled to controls: 0 for no effect and ±100 for the full control effect
#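 Screened at intermediate enzyme activity to detect both inhibitors and activators: LmPK at 0.1 nM, with a 0.5 nM enzyme column as activation reference. PEP 0.5 mM, ADP 0.1 mM; ATP detected by luminescence after 1 h.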
# CHX counter: counter-screen for Shiga toxin inhibitors: cycloheximide protein synthesis inhibition | cell reporter, cycloheximide protein synthesis inhibition counterscreen | max response, % | 300,000 compounds, 12% hits | AID 2314; in the data active = max response mostly above about 13%, no sharp cut-off; inactive = mostly below about 14%; also: read at 38.3 µM for the half of the compounds with a filed dose; 0% is about no effect
# RE007 growth inh: less growth of the S. pombe RE007 Vpr strain; S. pombe RE007 Vpr strain, BacTiter-Glo ATP luminescence, 24 h; Potency, µM (series often up to 92.2 µM), for inactives: at the highest dose activity change, negative = less growth, most hits filed as inhibitors; 360,000 compounds, 0.21% hits; AID 651644; active = well fitted falling curve with a large enough effect; inconclusive = small, poorly fitted or top-dose-only effect; inactive = no such curve, though single readings can be large or run the other way; also: potency is read from the fitted curve at half-maximal effect; % is scaled to controls: 0 for no effect and ±100 for the full control effect; nearly all actives have a fitted effect of over 50% in size
#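 Fission yeast strain RE007, carrying one chromosomally integrated HIV-1 vpr copy, was seeded at OD 0.01 in PMG+AL medium with 23 nL pinned compound. After 24 h at 30 °C and 99% humidity, viability was read by BacTiter-Glo luminescence.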
# Shiga inhibitor: blocks Shiga toxin action in Vero cells; Vero cells, Shiga toxin protein synthesis inhibition reporter; inhibition, % at 38.7 µM; 290,000 compounds, 9.2% hits; in the data active = inhibition mostly above about 28%, no sharp cut-off; inactive = mostly below about 43%; also: 0% is about no effect
# Starred values were filed as active, the others as inactive; ? = inconclusive; . = no result shown; [ ] = dose if it differs, or a comment. The sample as a whole holds a higher share of hits than the screen did. Unless noted, calls follow the shape of the dose curve; as a rule, active = well fitted curve in the direction sought with a large enough effect; inconclusive = small, poorly fitted or top-dose-only effect, or another doubt; inactive = no such curve, though single readings can be large; an effect the other way counts as inactive or inconclusive.
SMILES,Giardia FBPA inh,Tb PYK inh,LmPK inh,CHX counter,RE007 growth inh,Shiga inhibitor
CC(C)(C)c1nnc(NC(=O)Nc2ccc(Cl)cc2)s1,-1%,-14%,1%,15,-6%,29*
Oc1ccccc1/C=N/NC(=S)NC1CC2CCC1C2 (configuration not stated),10%,-7%,6%,32*,?,45*
CC(O)(c1cccnc1)c1nc(-c2ccc(F)c(Cl)c2)cs1 (configuration not stated),.,-4%,.,.,45%,.
CC(C)Cc1ccc(-c2cc3nc(NCCOc4ccccc4)ccn3n2)cc1,.,5%,.,.,-1%[18.4 µM],.
COC(=O)c1ccc2nc(-c3ccc(S(C)(=O)=O)cc3)cn2c1,-2%,-1%,-1%,59*,-15%,85
O=C(Nc1ccccc1)N1CCCC(c2nc(-c3cccs3)no2)C1 (configuration not stated),7%,-14%,-1%,19*,10%,80*
Cc1cccc(NC(=O)c2cccs2)n1,-4%,-4%,?,38*,-20%,78*
Cc1ccc(N=C2NC(=O)/C(=C/c3cccn3C)S2)cc1C,3%,-2%,1%,32*,-15%,66*
O=C(CSCc1ccc(Br)cc1)N1CCOCC1,-14%,2%,-5%,31*,4%,64*
CCn1c(SCC(=O)c2[nH]c(C)c(C(C)=O)c2C)nnc1-c1ccccc1,-4%,-5%,-1%,1,7%,-17
Cc1cccc(-c2nsc(SCC(=O)N3CCCC3)n2)c1,3%,-7%,-20%,36*,-15%,117*
COc1ccc(C)cc1S(=O)(=O)NCC(c1cccs1)S(=O)(=O)c1ccc(C)cc1 (configuration not stated),.,-5%,.,.,.,.
Cc1ccc(Cn2c(C)c3cnn(CC(=O)N4CCN(c5ccc(F)cc5)CC4)c(=O)c3c2C)cc1,.,-2%,.,.,.,.
C[C@@H]1COC(=O)[C@H](Cc2ccc(F)cc2)CC/C=C\C[C@@H](CC(=O)NCCO)C(=O)N1,.,-10%,.,.,10%,.
O=C(/C=C\Nc1cccc(F)c1)c1ccc2c(c1)OCO2,1%,-4%,13µM*,28*,?,26
CCOc1nc(-c2ccc(C)cc2)ccc1-c1noc(-c2cccnc2)n1,7%,.,-3%,-2,.,-4
Cn1nc(OC(=O)Nc2ccc(Cl)cc2)cc1C(F)(F)F,0%,.,-3%,17*,.,22
O=C(NCc1ccccn1)c1c(Cl)cccc1Cl,0%,-9%,6%,0,-2%,3
CCCCSCc1nc2ccccn2c1Br,2%,0%,9%,31*,-23%,56*
Cc1cc(C(=O)NCc2cccnc2)no1,6%,4%,-1%,-2,-9%,-8
CCCn1cnc2cc(NCc3ccccn3)ccc21,?,-8%,1%,37*,-6%,85*
CCc1nc(C(N)=O)c2[nH]c(=O)n(-c3ccc(OC)cc3OC)c2n1,-16%,-13%,-2%,8,-29%,-6
COC(=O)c1cc2sccc2n1CC(=O)Nc1ccc(C)cc1C,.,-4%,.,.,.,.
CCCCNC(=O)C1(C)CCN1C(=O)Cc1cccc2ccccc12 (configuration not stated),.,3%,.,.,7%[18.4 µM],.
COc1ccc(S(=O)(=O)N(CC(=O)NCCc2ccccc2)c2ccc(Cl)cc2)cc1,.,0%,.,.,.,.
SMILES,Giardia FBPA inh,Tb PYK inh,LmPK inh,CHX counter,RE007 growth inh,Shiga inhibitor
O=C(COC(=O)C1CC1)Nc1ccc(OC(F)F)cc1,-1%,6%,1%,26*,-4%,24*
Cc1c(CC(=O)N[C@H](C(=O)O)C(C)C)c(=O)oc2cc3c(cc12)CCC(C)(C)O3,2%,-19%,0%,67*,10%,98*
CNc1nc(NC#N)nc(SC)n1,-6%,-14%,-7%,-2,8%,-7
Cc1cc(C(=O)Nc2ccc3c(c2)OCCO3)c2ccccc2n1,1%,2%,0%,22*,17%,80*
O=C(NCc1ccco1)c1cccn2c(=O)c3cc4ccccc4cc3nc12,?,.,2%,29*,.,6
COc1cc2c(cc1/C=C/[N+](=O)[O-])OCO2,3%,-7%,-5%,-16,14µM*,-24
COc1cc(-c2cc3nc(NCc4ccco4)ccn3n2)cc(OC)c1OC,.,-1%,.,.,-19%,.
CCc1nc2oc3ccccc3c(=O)c2c(=O)n1-c1ccc(C)cc1,-12%,-4%,4%,41*,2%,64*
N#Cc1cc2c([nH]c1=S)CCCC2,-8%,5.6µM*,14%,33*,86%,50*
Fc1ccc(N/N=C2/CCSc3sccc32)c(F)c1,2%,-8%,1%,15*,1%,28*
O=C(NCC1CCCO1)c1ccc(C(=O)NCC2CCCO2)cc1 (configuration not stated),7%,-10%,-3%,-2,-12%,-1
Cc1cc(C(=O)Nc2ccccn2)no1,5%,-7%,-22%,23*,-5%,44*
CC(/C=C/c1ccco1)=N/NC(=O)OC(C)(C)C,-15%,-14%,1%,23*,11%,52
CC(O)/C=C/c1ccc2ccccc2n1 (configuration not stated),-1%,-7%,-10%,23*,-20%,33*
CCOC(=O)c1[nH]c2c(c1Cc1ccccc1)C(=O)CC(c1ccccc1)C2 (configuration not stated),.,-7%,.,.,.,.
COC(=O)C(Cc1ccc(O)cc1)N1Cc2ccccc2C1=O (configuration not stated),0%,5%,-8%,41*,-4%,42*
Cc1nc(C)c(-c2csc(Nc3ccc(N)cc3)n2)s1,-19%,-1%,-4%,35*,-5%,69*
COC(=O)c1ccc(/C=N/NC(=O)c2ccccc2Cl)cc1,-1%,-17%,-7%,42*,4%,47*
CCc1ccc(CNC(=O)C2CCN(S(=O)(=O)N3CCCCC3)CC2)cc1,.,-8%,.,.,7%,.
CCc1ccc(C)[n+](CC(=O)c2cccs2)c1,-8%,-11%,3%,-3,-10%,-6
CCOC(=O)Cc1csc(NC(=O)Nc2cccs2)n1,-2%,-7%,3%,37*,20%,48*
Cc1cccc(NC(=O)c2ccccc2C(=O)Nc2cccc(C)c2)c1,.,2%,.,.,-26%,.
CCOC(=O)c1cc(-c2ccc(OC)cc2)n(CCC(=O)Nc2ccccc2OC)c1C,.,4%,.,.,.,.
COc1ncc2nc(C)c(=O)n(C)c2n1,-4%,0%,.,.,.,.
Cc1ccccc1NC(=O)CSc1nc2ccccc2o1,-3%,2%,2%,23*,-3%,63*
Cc1ccc(C)c(N2CCN(C3(c4ccccc4)C(=O)c4ccccc4C3=O)CC2)c1,.,-1%,.,.,.,.
